An excerpt weighted towards active compounds, which were near 6.6% of everything screened.
HepG2 tox-1 – kills HepG2 cells in TGF-b inhibitor counter-screen | HepG2 CAGA-GFP viability, ATP luminescence, 18 h | Potency, µM (top dose mostly 46.1 µM), inactives show top-dose activity change, negative = cytotoxicity, most hits filed as cytotoxic | 0.76% of 410,000 active
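HepG2 CAGA-GFP cells (1000/well, DMEM with 1% FBS) received compound, then TGF-beta at 500 pg/mL final, and were incubated 18 hours at 37 degrees C. Viability was read by CellTiter-Glo luminescence. Media-only wells were set as complete cell-killing and DMSO as no toxicity.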
KB-V1 MDR tox – KB-V1 MDR subline cytotoxicity | Potency, µM (doses to about 46.1 µM), hits mostly cytotoxic | KB-V1 MDR cells viability, CellTiter-Glo, 72 h | 3.4% of 400,000 active; note: % is set by controls: 0 for no effect and ±100 for the full control effect; nearly all actives have a fitted effect of over 60% in size
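Luminescent ATP read-out (CellTiter-Glo, 10 min) measures survival of drug-selected KB-V1 MDR cells after 72 h, 37 degrees C compound exposure. Medium: phenol-red-free DMEM, 10% FBS. Values from fitted concentration-response curves.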
KB-3-1 cytotox – kills parental KB-3-1 adenocarcinoma cells; 1.4% of 400,000 active; KB-3-1 viability, CellTiter-Glo ATP luminescence, 72 h; Potency, µM (top dose mostly 46.1 µM), usual class: cytotoxic; note: % is set by controls: 0 for no effect and ±100 for the full control effect; nearly all actives have a fitted effect of over 60% in size
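Luminescent ATP read-out (CellTiter-Glo) measures survival of drug-naive KB-3-1 cells after 72 h compound exposure at 37 °C. Titration series was screened from lowest to highest concentration, with DMSO vehicle plates as background controls.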
HT1080NT lethal – kills 2HG-producing HT-1080-NT fibrosarcoma cells; Potency, µM (highest dose often 46.1 µM), without a hit: top-dose activity, negative = less viability, most hits filed as cytotoxic; HT-1080-NT fibrosarcoma viability, CellTiter-Glo ATP luminescence, 48 h; 1.6% of 360,000 active;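 note: NT is the 2HG producing partner of a matched IDH1 knockdown line; 0% = DMSO-treated cells and -100% = media-only wells without cells; nearly all actives have a fitted effect of over 55% in size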
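Viability of the 2HG-overproducing fibrosarcoma line after 48 hours of compound exposure at 37 degrees C was determined by luminescence with CellTiter-Glo, and concentration-effect curves were then fitted and categorized.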
HT1080 IDH1KD tx – toxicity to HT-1080 IDH1 knockdown cells (counter line); HT-1080 IDH1 knockdown viability, ATP luminescence, 48 h; Potency, µM (highest dose often 46.1 µM), without a hit: at the highest dose activity, negative = toxicity, hits mostly cytotoxic; 2% of 360,000 active;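 note: 0% = DMSO wells and -100% = cell-free medium wells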
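IDH1KD HT-1080 cells, 750/well, RPMI + 5% FBS; compound pinned after 2 h settling; 48 h, 37 °C; CellTiter-Glo luminescence; % activity normalised to DMSO and no-cell wells; curves fitted, classed by r2 and efficacy.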
TGFb SMAD3 inh – TGF-b pathway inhibition; HepG2 CAGA-GFP TGF-b/SMAD3 reporter, GFP fluorescence, 18 h; TGF-beta stimulated, 500 pg/mL final; Potency, µM (series often up to 46.1 µM), without a hit: at the highest dose activity, negative = inhibition, actives largely listed as inhibitors; 1.2% of 410,000 active; note: % is set by controls: 0 for no effect and ±100 for the full control effect; nearly all actives have a fitted effect of over 65% in size
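HEPG2 CAGA-GFP cells (1000/well, DMEM with 1% FBS) were pre-incubated 2 h at 37 degrees C, given compound by pin tool, then stimulated with TGF-beta at 500 pg/mL final for 18 h before per-cell GFP fluorescence imaging.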
TGFb confirm – confirmation of TGF-b signaling inhibitors in HepG2 reporter cells; shares compounds with TGFb SMAD3 inh; Potency, µM (highest dose often 46.1 µM), for the others: at the top dose activity, negative = inhibition, actives largely listed as inhibitors; HepG2 CAGA-GFP TGF-b reporter, GFP fluorescence, 18 h; cells stimulated with TGF-beta, 500 pg/mL; 63% of 1,600 active; note: % is set by controls: 0 for no effect and ±100 for the full control effect; nearly all actives have a fitted effect of over 65% in size
HepG2 tox-2 – toxic to HepG2 cells in TGF-b counterscreen. HepG2 CAGA-GFP viability, ATP luminescence, 18 h; cells stimulated with TGF-beta, 500 pg/mL. Potency, µM (titrated, usually from 46.1 µM), for the others: top-dose activity, negative = cytotoxicity, actives largely listed as inhibitors. shares compounds with TGFb SMAD3 inh. AID 720535. 27% of 1,600 active; note: % is set by controls: 0 for no effect and ±100 for the full control effect; nearly all actives have a fitted effect of over 70% in size
TGFb CCL64 inh – TGF-b inhibition, CCL64 orthogonal assay; shares compounds with TGFb SMAD3 inh; 41% of 1,600 active; Potency, µM (doses to about 46.1 µM), inactives show at the top dose activity, negative = inhibition, actives largely listed as inhibitors; CCL64 CAGA-GFP reporter, TGF-b stimulated, GFP fluorescence, 18 h; note: nearly all actives have a fitted effect of over 65% in size
TGFb COP inh – validation of TGF-b inhibitors in HepG2 COP promoter reporter | shares compounds with TGFb SMAD3 inh | HepG2 COP-GFP TGF-b reporter, GFP fluorescence, 18 h; cells stimulated by added recombinant TGF-beta | Potency, µM (doses to about 46.1 µM), for inactives: at the top dose activity, negative = inhibition, hits mostly inhibitors | 3% of 1,600 active; note: nearly all actives have a fitted effect of over 70% in size
* marks the source's active call; other numbers are inactive results; ! = not confirmed by another sample. Calls come from the whole dose curve; as a rule, active = well fitted curve in the direction sought with a large enough effect; inconclusive = small, poorly fitted or top-dose-only effect, or another doubt; inactive = no such curve, though single readings can be large; an effect the other way counts as inactive or inconclusive. Potency is the fitted concentration of half-maximal effect.

For O=C(CCCn1c(=O)[nH]c2ccsc2c1=O)N1CCN(c2cccc(C(F)(F)F)c2)CC1 the results were HepG2 tox-1 -14%, KB-V1 MDR tox inactive, KB-3-1 cytotox inactive and TGFb SMAD3 inh inconclusive.
Cc1csc(NC(=O)c2cccn2C)n1 was read as HepG2 tox-1 -19%, KB-V1 MDR tox inactive, KB-3-1 cytotox inactive, HT1080NT lethal inconclusive, HT1080 IDH1KD tx -18% and TGFb SMAD3 inh 19%.
For CCCC(=O)Nc1c2c(nn1-c1ccc(F)cc1)CS(=O)(=O)C2 the results were HepG2 tox-1 1%, KB-V1 MDR tox inactive, KB-3-1 cytotox inactive, HT1080NT lethal -1%, HT1080 IDH1KD tx 24% and TGFb SMAD3 inh 5%.
`COc1ccc(-c2csc(Nc3ccc(Oc4ccccc4)cc3)n2)cc1` gave HepG2 tox-1 -16%, KB-V1 MDR tox inactive, KB-3-1 cytotox inactive, HT1080NT lethal inconclusive, HT1080 IDH1KD tx 13µM*, TGFb SMAD3 inh 11µM*, TGFb confirm 7.3µM*, HepG2 tox-2 -14%, TGFb CCL64 inh 7% and TGFb COP inh 5%.
Cc1ccc(CN(Cc2ccco2)C(=O)c2ccc(OCC(C)C)cc2)cc1 was read as HepG2 tox-1 -35%, KB-V1 MDR tox inactive, KB-3-1 cytotox inactive and TGFb SMAD3 inh inconclusive.
For C/C=C1\COC(C(=O)NCc2ccccc2)(C(F)(F)F)C=C1C=C1CCCCC1 (stereo not drawn) the results were HepG2 tox-1 -12%, KB-V1 MDR tox inactive, KB-3-1 cytotox inactive, HT1080NT lethal -3%, HT1080 IDH1KD tx -21%, TGFb SMAD3 inh 11µM*, TGFb confirm inconclusive, HepG2 tox-2 -24%, TGFb CCL64 inh inconclusive and TGFb COP inh 0%.
Screening Cc1cc(C)nc(/N=C(\N)Nc2ccccc2-c2ccccc2)n1 returned HepG2 tox-1 -34%, KB-V1 MDR tox inconclusive, KB-3-1 cytotox inconclusive, HT1080NT lethal inconclusive, HT1080 IDH1KD tx inconclusive, TGFb SMAD3 inh 10µM*, TGFb confirm inconclusive, HepG2 tox-2 inconclusive, TGFb CCL64 inh inconclusive and TGFb COP inh 71%.
`NS(=O)(=O)c1ccc(NC(=S)Nc2ccn(Cc3cccc4ccccc34)n2)cc1` gave HepG2 tox-1 -20%, KB-V1 MDR tox inconclusive, KB-3-1 cytotox inconclusive, HT1080NT lethal inconclusive, HT1080 IDH1KD tx inconclusive, TGFb SMAD3 inh 13µM*, TGFb confirm 5.8µM*, HepG2 tox-2 -29%, TGFb CCL64 inh inconclusive and TGFb COP inh -6%.
CCc1ccccc1Oc1nc(NCc2ccccc2)nc2ccsc12 was read as HepG2 tox-1 -26%, KB-V1 MDR tox inconclusive, KB-3-1 cytotox inconclusive, HT1080NT lethal inconclusive, HT1080 IDH1KD tx inconclusive, TGFb SMAD3 inh 11µM*, TGFb confirm 23µM*, HepG2 tox-2 inconclusive, TGFb CCL64 inh 16µM* and TGFb COP inh 31%.
O=C(Nc1sc2c(c1C(=O)c1ccccc1)CCCC2)c1cccnc1 was read as HepG2 tox-1 5%, KB-V1 MDR tox inactive, KB-3-1 cytotox inactive, HT1080NT lethal -2%, HT1080 IDH1KD tx -2% and TGFb SMAD3 inh 20%.
For Cc1ccc2[nH]c(CSc3nnc(COc4ccccc4C)n3C)cc(=O)c2c1 the results were HepG2 tox-1 -2%, KB-V1 MDR tox inactive, KB-3-1 cytotox inconclusive and TGFb SMAD3 inh -24%.
O=C1NCCN1CCNc1nc(NCc2ccccc2)nc2ccsc12 was read as HepG2 tox-1 -47%, KB-V1 MDR tox inactive, KB-3-1 cytotox inactive, HT1080NT lethal 27%, HT1080 IDH1KD tx 12%, TGFb SMAD3 inh 7.9µM*, TGFb confirm 15µM*, HepG2 tox-2 inconclusive, TGFb CCL64 inh inconclusive and TGFb COP inh 50%.
For CCS(=O)(=O)c1ncc(Cl)c(C(=O)Nc2ccc(S(=O)(=O)N(C)c3ccccc3)cc2)n1 the results were HepG2 tox-1 4.5µM*!, KB-V1 MDR tox inconclusive, KB-3-1 cytotox 2.6µM*, HT1080NT lethal 2.6µM*, HT1080 IDH1KD tx 3.7µM*, TGFb SMAD3 inh 3.5µM*, TGFb confirm 4.6µM*, HepG2 tox-2 4.1µM*, TGFb CCL64 inh 1.6µM* and TGFb COP inh 7.3µM*.
For CCCCCCC[C@@H](C/C=C/CCC(=O)N(C)C/C(=C/Cl)C/C(=C\C(=O)N1CC(OC)=CC1=O)OC)OC the results were HepG2 tox-1 -70%, KB-V1 MDR tox inconclusive, KB-3-1 cytotox inactive, HT1080NT lethal 5.8µM*, HT1080 IDH1KD tx 9.2µM*, TGFb SMAD3 inh 0.71µM*, TGFb confirm 0.73µM*, HepG2 tox-2 inconclusive, TGFb CCL64 inh 7.3µM* and TGFb COP inh -3%.

Source: PubChem BioAssay (National Center for Advancing Translational Sciences (NCATS))
